Source: publication PMC8384837, “Expanding the binding specificity for RNA recognition by a PUF domain”
Substitutions are numbered along the chain they refer to.

Key:
Test in all cases: yeast three-hybrid, YBZ-1, SC-Leu-His + 0.5 mM 3-AT, 4 days
Details in all cases: tags: N-Gal4 AD-HA kept; label: inside an RPR1-promoter hybrid RNA with tandem MS2 sites; ssRNA
[1] = molecular target: PUM1 PUF domain R5-KHL (Homo sapiens, UniProt Q14671 828-1176, C1007K;R1008H;Q1011L)
Method in brief: (§1)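 Pumilio-1 PUF domain libraries, randomized at the three base-contacting residues of each repeat, were co-expressed with matching RNA elements from a centromeric plasmid in strain YBZ-1, which carries a LexA–MS2 coat fusion and a HIS3 reporter. Transformants grew for four days on SC-Leu (input) or on SC-Leu-His + 0.5 mM 3-AT (selection), and the repeat regions were PCR-amplified and Illumina-sequenced. The interaction score is the log change in variant frequency from input to selection. That logarithm is base 2, with a pseudocount of 1 where a variant was absent.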

[2] = molecular target: T1, PUM1 PUF domain R6-KWR (Homo sapiens, UniProt Q14671 828-1176, N1043K;Y1044W;Q1047R)
T1 sequence: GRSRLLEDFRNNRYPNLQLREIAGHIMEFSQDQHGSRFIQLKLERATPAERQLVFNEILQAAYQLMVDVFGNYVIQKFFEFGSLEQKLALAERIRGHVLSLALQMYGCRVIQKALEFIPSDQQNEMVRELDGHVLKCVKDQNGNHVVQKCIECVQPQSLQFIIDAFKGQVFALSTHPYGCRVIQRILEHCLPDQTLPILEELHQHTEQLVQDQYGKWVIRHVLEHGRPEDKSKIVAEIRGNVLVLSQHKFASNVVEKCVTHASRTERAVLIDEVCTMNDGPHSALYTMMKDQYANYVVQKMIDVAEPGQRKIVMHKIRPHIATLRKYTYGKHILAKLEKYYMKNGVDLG
Method in brief: as §1

[3] = molecular target: PUM1 PUF domain R7-QRD (Homo sapiens, UniProt Q14671 828-1176, S1079Q;N1080R;E1083D)
Method in brief: as §1

[4] = molecular target: T2, PUM1 PUF domain R6-LWV (Homo sapiens, UniProt Q14671 828-1176, N1043L;Y1044W;Q1047V)
T2 sequence: T1 sequence with K216L, R220V
Method in brief: as §1

[5] = molecular target: PUM1 PUF domain R3-GWI (Homo sapiens, UniProt Q14671 828-1176, C935G;R936W;Q939I)
Method in brief: as §1

[6] = molecular target: PUM1 PUF domain R5-MSR (Homo sapiens, UniProt Q14671 828-1176, C1007M;R1008S;Q1011R)
Method in brief: as §1

[7] = molecular target: PUM1 PUF domain R3-VNE (Homo sapiens, UniProt Q14671 828-1176, C935V;R936N;Q939E)
Method in brief: as §1

[8] = molecular target: PUM1 PUF domain R8-RKR (Homo sapiens, UniProt Q14671 828-1176, N1122R;Y1123K;Q1126R)
Method in brief: as §1

[9] = molecular target: PUM1 PUF domain R3-LYS (Homo sapiens, UniProt Q14671 828-1176, C935L;R936Y;Q939S)
Method in brief: as §1

[10] = molecular target: PUM1 PUF domain R1-KWE (Homo sapiens, UniProt Q14671 828-1176, S863K;R864W;Q867E)
Method in brief: as §1

[11] = molecular target: PUM1 PUF domain R3-RQG (Homo sapiens, UniProt Q14671 828-1176, C935R;R936Q;Q939G)
Method in brief: as §1

[12] = molecular target: PUM1 PUF domain R3-QPE (Homo sapiens, UniProt Q14671 828-1176, C935Q;R936P;Q939E)
Method in brief: as §1

[13] = molecular target: T3, PUM1 PUF domain R6-QWM (Homo sapiens, UniProt Q14671 828-1176, N1043Q;Y1044W;Q1047M)
T3 sequence: T1 sequence with K216Q, R220M
Method in brief: as §1

[14] = molecular target: PUM1 PUF domain R2-KLQ (Homo sapiens, UniProt Q14671 828-1176, N899K;Y900L)
Method in brief: as §1

[15] = molecular target: PUM1 PUF domain R4-DYN (Homo sapiens, UniProt Q14671 828-1176, N971D;H972Y;Q975N)
Method in brief: as §1

[16] = molecular target: PUM1 PUF domain R5-RMK (Homo sapiens, UniProt Q14671 828-1176, C1007R;R1008M;Q1011K)
Method in brief: as §1

[17] = molecular target: T4, PUM1 PUF domain R6-SHE (Homo sapiens, UniProt Q14671 828-1176, N1043S;Y1044H;Q1047E)
T4 sequence: T1 sequence with K216S, W217H, R220E
Method in brief: as §1

[18] = molecular target: PUM1 PUF domain R1-RMT (Homo sapiens, UniProt Q14671 828-1176, S863R;R864M;Q867T)
Method in brief: as §1

GGCUAGAACUAGUGGAUCCCCCGGCGCCCGGCGGCUCGAGCCCGGGUAAGUGUUAAUAGUCUGCAUGCCGCCGGGCGCCAUGCCUGCAGGUCGACUCUAGAAAACAUG
binding signal [1]: 5.83 log2 enrichment (interaction score)

GGCUAGAACUAGUGGAUCCCCCGGCGCCCGGCGGCUCGAGCCCGGGUAAGUGUAAAUAGUCUGCAUGCCGCCGGGCGCCAUGCCUGCAGGUCGACUCUAGAAAACAUG
binding signal [2]: 6.69 log2 enrichment (interaction score) | binding signal [3]: 2.72 log2 enrichment (interaction score) | binding signal [4]: 3.67 log2 enrichment (interaction score) | binding signal [5]: 2.68 log2 enrichment (interaction score) | binding signal [6]: 1 log2 enrichment (interaction score) | binding signal [7]: 3.16 log2 enrichment (interaction score) | binding signal [8]: 3.9 log2 enrichment (interaction score) | binding signal [9]: 4.77 log2 enrichment (interaction score)

GGCUAGAACUAGUGGAUCCCCCGGCGCCCGGCGGCUCGAGCCCGGGUAAGUGUAAAUCGUCUGCAUGCCGCCGGGCGCCAUGCCUGCAGGUCGACUCUAGAAAACAUG
binding signal [10]: 4.74 log2 enrichment (interaction score)

GGCUAGAACUAGUGGAUCCCCCGGCGCCCGGCGGCUCGAGCCCGGGUAAGUGUAAUUAGUCUGCAUGCCGCCGGGCGCCAUGCCUGCAGGUCGACUCUAGAAAACAUG
binding signal [11]: 4.14 log2 enrichment (interaction score) | binding signal [12]: 2.87 log2 enrichment (interaction score) | binding signal [9]: 5.78 log2 enrichment (interaction score)

GGCUAGAACUAGUGGAUCCCCCGGCGCCCGGCGGCUCGAGCCCGGGUAAGUGAAAAUAGUCUGCAUGCCGCCGGGCGCCAUGCCUGCAGGUCGACUCUAGAAAACAUG
binding signal [4]: 2.8 log2 enrichment (interaction score) | binding signal [13]: 4.68 log2 enrichment (interaction score)

GGCUAGAACUAGUGGAUCCCCCGGCGCCCGGCGGCUCGAGCCCGGGUAAGUGUAAAGAGUCUGCAUGCCGCCGGGCGCCAUGCCUGCAGGUCGACUCUAGAAAACAUG
binding signal [14]: 3.21 log2 enrichment (interaction score)

GGCUAGAACUAGUGGAUCCCCCGGCGCCCGGCGGCUCGAGCCCGGGUAAGUGUAUAUAGUCUGCAUGCCGCCGGGCGCCAUGCCUGCAGGUCGACUCUAGAAAACAUG
binding signal [15]: 5.22 log2 enrichment (interaction score)

GGCUAGAACUAGUGGAUCCCCCGGCGCCCGGCGGCUCGAGCCCGGGUAAGUGUCAAUAGUCUGCAUGCCGCCGGGCGCCAUGCCUGCAGGUCGACUCUAGAAAACAUG
binding signal [6]: 3.83 log2 enrichment (interaction score) | binding signal [16]: 2.87 log2 enrichment (interaction score)

GGCUAGAACUAGUGGAUCCCCCGGCGCCCGGCGGCUCGAGCCCGGGUAAGUGGAAAUAGUCUGCAUGCCGCCGGGCGCCAUGCCUGCAGGUCGACUCUAGAAAACAUG
binding signal [17]: 4.66 log2 enrichment (interaction score)

GGCUAGAACUAGUGGAUCCCCCGGCGCCCGGCGGCUCGAGCCCGGGUAAGUGUAAGUAGUCUGCAUGCCGCCGGGCGCCAUGCCUGCAGGUCGACUCUAGAAAACAUG
binding signal [7]: 0.75 log2 enrichment (interaction score)

GGCUAGAACUAGUGGAUCCCCCGGCGCCCGGCGGCUCGAGCCCGGGUAAGUGUAAAUUGUCUGCAUGCCGCCGGGCGCCAUGCCUGCAGGUCGACUCUAGAAAACAUG
binding signal [18]: 3.66 log2 enrichment (interaction score)

GGCUAGAACUAGUGGAUCCCCCGGCGCCCGGCGGCUCGAGCCCGGGUAAGUGUAAAUGGUCUGCAUGCCGCCGGGCGCCAUGCCUGCAGGUCGACUCUAGAAAACAUG
binding signal [18]: 1.2 log2 enrichment (interaction score)

GGCUAGAACUAGUGGAUCCCCCGGCGCCCGGCGGCUCGAGCCCGGGUAAGCGUAAAUAGUCUGCAUGCCGCCGGGCGCCAUGCCUGCAGGUCGACUCUAGAAAACAUG
binding signal [8]: 5.43 log2 enrichment (interaction score)
